Results published in PubChem BioAssay (NCI).
“And” between values parts separate entries of the source, which are not always exact repeats. Identical values can stand only once. Compounds without any hit were thinned out: in the full panel of roughly 83,000, 20% have a hit.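 Growth was measured after 48 h exposure to one concentration of compound in 96-well plates. Values under 10 count as active.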 The source made the active and inactive calls.

System: HL-60(TB) leukemia
Experiment: NCI-60 one-dose screen, 48 h (100 = growth as untreated, 0 = no growth, -100 = all killed)
Details: 10 µM unless noted

Compound | growth
O=C(Nc1ccc(-n2ccc3c(NC(=O)c4ccccc4)nccc32)cc1)c1ccc(N2CCOCC2)c(C(F)(F)F)c1 | 24.8% (inactive)
CC(C)(C)c1cc(-c2nc3ccc(N4CCN(S(C)(=O)=O)CC4)cc3[nH]2)cc(C(C)(C)C)c1O | 90.2% (inactive)
Cc1ncc(C(=O)Nc2ccc(CN3CCN(C)CC3)c(C(F)(F)F)c2)cc1C#Cc1cnc(NC2CC2)c2ncccc12 | 34.1% (inactive)
O=C1c2ccccc2-c2c1c1c(=O)[nH]c3ccccc3c1n2Cc1ccccc1 | 73.9% (inactive)
CCc1cccc2c3c(sc12)C(c1ccc(F)cc1)C(C#N)=C(N)O3 (centres undefined) | 1.86% (active)
CC(C)c1[nH]ncc1-c1nc2ccc3[nH]ncc3c2c2c1CCCC2 | 13.4% (inactive)
CNC(=O)CN1CCC(Oc2cc3c(Nc4cccc(Cl)c4F)ncnc3cc2OC)CC1 | 86.9% (inactive)
Cc1ccc(-c2cn(C/C=C3\C=CN(S(=O)(=O)c4ccccc4)CC3)nn2)cc1 | 105% (inactive)
O=[N+]([O-])c1cccc(/C=C/c2ccc3ccccc3n2)c1 | 90.8% (inactive)
CCOC(=O)NC(/C=C/c1ccccc1)NC(=O)OCC | 103% (inactive)
NNC(=O)c1ccc(C(=O)NN)cc1 | 124% (inactive)
COc1cccc(C2C3=C(COC3=O)N(CCO)c3cc(OC)ccc32)c1 (centres undefined) | -25.9% (active)
O=C1C=C(C(O)c2ccc(O)cc2)C(=O)c2ccccc21 (centres undefined) | 98.4% (inactive)
O=C1Nc2ccccc2/C1=C/c1cn(C(=O)c2c(Cl)cccc2Cl)c2ccccc12 | 72.1% (inactive)
Cc1cnc(C(=O)NNc2nc3sc4c(c3c(=O)n2C)C(C)CCC4)cn1 (centres undefined) | -32.3% (active)
CN1CCN(C2CCN(C(=O)Nc3cc(Oc4ccc(NC(=O)C5(C(=O)Nc6ccc(F)cc6)CC5)c(F)c4)ccn3)CC2)CC1 | -44.7% (active) and 121% (inactive)
Oc1ccccc1/C=N\NC(=S)N/N=C/c1ccccc1O | -7.82% (active) and 18.6% (inactive)
CC1CCC(=O)N1c1ccc(N)cc1 (centres undefined) | 104% (inactive)
COc1ccc(-c2nnc(SCC(=O)Nc3ccc(C(=O)/C=C/c4ccccc4)cc3)o2)cc1OC | 90% (inactive)
COc1cc(C(=O)N/N=C/c2cccc([N+](=O)[O-])c2)cc(OC)c1OC | 41.3% (inactive)

Compound | growth
COc1ccc(-c2nn(-c3cccc(NC(=O)c4ccc(Cl)c(Cl)c4)c3)cc2-c2ccncc2)cc1Cl | 89.1% (inactive)
COc1ccc(/C=C2\Oc3cc(OCCN4CCC(Cc5ccccc5)CC4)ccc3C2=O)cc1OC | 99.7% (inactive)
COc1ccc(-c2nn(-c3cccc(Cl)c3)cc2-c2c(C#N)c(=O)n3[nH]c(-c4ccccc4)nc3c2C#N)cc1 | 79.9% (inactive)
COc1ccc(-c2cc(NC(=O)Nc3ccc(O)cc3)no2)cc1 | 26.4% (inactive)
CCOC(=O)c1csc(N)n1 | 95.1% (inactive) and 98.1% (inactive)
COc1cc(/C=C/c2cc(/C=C/c3ccc(O)c(OC)c3)n(-c3c(Cl)cccc3Cl)c(=O)n2)ccc1O | 13.5% (inactive)
O=C(COc1cccc(/C=C2\COc3ccc(Cl)cc3C2=O)c1)c1ccc(Cl)cc1 | 52.7% (inactive)
O=C(/C=C/C=C/c1ccccc1)c1ccco1 | -38.2% (active)
C=CCOc1c(Br)cc(Br)cc1Br | 76.2% (inactive)
CCN(CCO)CCC(=O)c1ccc([N+](=O)[O-])cc1 | 109% (inactive)
O=[N+]([O-])c1ccc(S(=O)(=O)N2CCN(C3=NS(=O)(=O)c4ccccc4N3c3ccccc3)CC2)cc1 | 96.7% (inactive)
CCCCCCCSc1ncnc2[nH]ncc12 | 87.4% (inactive)
C#CCn1cnc2c(Nc3cccc(NC(=O)C=C)c3)ncnc21 | 99.6% (inactive)
CCN(CC)CCCCCCNc1ccnc2cc(Cl)ccc12 | 103% (inactive)
O[C@H](c1cc(C(F)(F)F)nc2c(C(F)(F)F)cccc12)[C@@H]1CCCCN1 | 52.8% (inactive) and 50.7% (inactive)
Oc1ccc(Cn2cc3c(c2-c2ccccc2)CCc2cnoc2-3)cc1 | 93.8% (inactive)
C/C=C(\C)C(C(=O)NC1CCCCC1)N(C(=O)C1CCc2cc(F)ccc2O1)c1ccc(Cl)cc1 (centres undefined) | 97.8% (inactive)
C/C(=N\NC(N)=S)c1nc2ccc(Cl)cc2[nH]1 | 29.5% (inactive)
CCC1OC(OC)C=CC1=O (centres undefined) | 77% (inactive)
